Data as given in the supplement of paper PMC10498489.
The whole screen tested about 2,300 compounds, of which about 330 (14%) showed activity.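 Rule for the calls: active = median modified Z-score above 1.96; inactive = 1.96 or below.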 A selection follows.

Each molecule was assayed on HepG2 Srxn1-GFP reporter cells (+30 nM CDDO-Me) (assay: Srxn1-GFP intensity median modified Z-score relative to plate median; higher = stronger NRF2 / oxidative stress reporter activation, active = hit call of the paper). Conditions: 10 µM; exposure time: 24h.
How it was run: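 HepG2 Srxn1-GFP BAC reporter cells were seeded at 20,000 per well in 96-well plates and co-exposed for 24 h to compound at 10 μM and an NRF2 activator at 30 nM, with DMSO at ≤0.1%, in three replicate plates. Cells were fixed with formaldehyde, stained with Hoechst and imaged by confocal microscopy, and cytoplasmic GFP was measured per cell, with images holding under 100 cells discarded. The reported value is the median over replicates of each plate's modified Z-score of GFP intensity. For this score, scaling used 1.4826 × median absolute deviation.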

Srxn1-GFP intensity median modified Z-score, active:
CC(C)=CCCC(C)[C@@H]1CC[C@]2(C)C3=C(CC[C@@]12C)C1(C)CC[C@H](O)C(C)(C)C1CC3 (stereo not given in full) [euspeclibcmpd2235] 2.85
CS(C)(=O)=O [euspeclibcmpd1496] 20.2
O=C(/C=C/c1ccccc1)c1ccc(O)cc1 4.36
COc1cc(OC)c2c(OC)c(-c3ccc4c(c3)OCO4)c(=O)oc2c1 [euspeclibcmpd2227] 2.22
O=C(/C=C/c1ccccc1)c1ccc(O)cc1 [euspeclibcmpd1718] 12.6

Srxn1-GFP intensity median modified Z-score, inactive:
CCC[C@@H]1CC(C(=O)N[C@H]([C@H]2O[C@H](SC)[C@H](O)[C@@H](O)[C@H]2O)[C@H](C)O)N(C)C1 (stereo not given in full) [euspeclibcmpd172] 0.221
CCC(=O)O[C@H]1[C@H](O[C@@H]2[C@@H](C)[C@H](O[C@H]3C[C@@](C)(OC)[C@@H](O)[C@H](C)O3)C(C)C(=O)O[C@H](CC)[C@@](C)(O)[C@H](O)C(C)C(=O)C(C)C[C@@]2(C)O)O[C@H](C)C[C@@H]1N(C)C (stereo not given in full) [euspeclibcmpd411] 0.128
CN(N=O)C(=O)N[C@@H]1[C@@H](O)[C@H](O)[C@@H](CO)O[C@@H]1O [euspeclibcmpd271] 0.0066
CC(=O)OC=C1CSC2C(N)C(=O)N2C1C(=O)O (stereo not given) [euspeclibcmpd1380] -0.0231
COc1ccc(-c2c(O)c3c(OC)c4c(cc3oc2=O)OC(C)(C)C=C4)cc1 [euspeclibcmpd1515] 0.81
CC(C)C1CC[C@@H](C)CC1=O (stereo not given in full) [euspeclibcmpd1630] -0.168
Cc1nc2n(c(=O)c1CCN1CCC(c3noc4cc(F)ccc34)CC1)CCCC2 [euspeclibcmpd909] 0.484
O=C(O)/C=C/C(=O)O [euspeclibcmpd2444] -0.338
CC(=O)OC1CCC2(C)C(=CCC3C2CCC2(C)C(C(=O)O)CCC32)C1 (stereo not given) 0.226
NCCCC(N)CC(=O)NCC1NC(=O)C(CO)NC(=O)C(N)CNC(=O)C(C2CCN=C(N)N2)NC(=O)C(C=NC(N)=O)NC1=O (stereo not drawn) [euspeclibcmpd1312] 0
Clc1ccc(CON=C(Cn2ccnc2)c2ccc(Cl)cc2Cl)c(Cl)c1 [euspeclibcmpd747] -0.564
O=c1c(O)cccc2cc(O)c(O)c(O)c12 [euspeclibcmpd1723] -0.877
CCOc1cc(/C=C/C(=O)O)ccc1OC 0.394
CC(C)=CC1C(C(=O)O)C1(C)C (stereo not given) [euspeclibcmpd2019] 0.889
O=C(/C=C/c1ccccc1)c1ccc(O[C@@H]2O[C@H](CO)[C@@H](O)[C@H](O)[C@H]2O)cc1O [euspeclibcmpd1690] -0.0185
